From the supplement of paper PMC7366291 come the findings set out here.

Settings in all cases: 25 µM; exposure: 24-48 hpf
The test system of experiment [1] is Danio rerio Tg(wt1b:EGFP) embryo, pronephros. Briefly: glomerular separation, fold change vs DMSO control; higher = glomeruli further apart (abnormal). Put shortly:
(§1)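 Dechorionated Tg(wt1b:EGFP) zebrafish embryos were kept from 24 to 48 hpf at 28.5°C in HEPES-buffered E3 containing 0.003% PTU, 0.5% DMSO and 25 μM compound. The pronephroi were then imaged from the dorsal side in agarose-filled 96-well plates at 470 nm with 10 z-slices, and 16 reference points were placed by hand on maximum projections in Fiji so that a macro could calculate distances and angles. Values lying more than 2 SD from the mean of a feature were discarded. Every feature is given as a fold change against the mean of DMSO-treated embryos from the same day.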

Experiment [2] has the same test system. Kind of experiment: glomerular width (mean of left and right), fold change vs DMSO control; higher = wider glomerulus. Put shortly: as §1
Experiment [3] has the same test system. Kind of experiment: fraction of imaged embryos annotated as normal kidney; higher = less nephrotoxic; extreme values may be limits of the assay. Put shortly:
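Tricaine-anaesthetised Tg(wt1b:EGFP) zebrafish larvae were oriented dorsally in agarose-filled 96-well plates, and their pronephroi were recorded by widefield fluorescence at 470 nm in 10 z-slices. Before this, the dechorionated embryos had been exposed in 12-well plates to 25 μM compound in 0.5% DMSO and 5 mM HEPES-buffered E3 with 0.003% PTU, from 24 to 48 hpf at 28.5°C. Maximum projections were annotated manually for each embryo, and the read-out is the fraction per treatment classed as normal kidney.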

Experiment [4] has the same test system. Briefly: pronephric angle neck segment to proximal convoluted tubule (mean of left and right), fold change vs DMSO control; higher = larger pronephric angle. The method in brief: as §1

Where a name gives a salt, the structure may show the parent alone. ± gives the standard deviation or the standard deviation of the averaged measurements.

`Cc1cnc(NC(=O)C2=C(O)c3ccccc3S(=O)(=O)N2C)s1` [Meloxicam]: in experiment [1], the glomerular separation came out at 6.33 ± 2.2. This molecule showed a glomerular width in experiment [2] of 0.678 ± 0.021. Besides, the “fraction of imaged embryos annotated as normal kidney” value (from here on “fraction of imaged embryos annotated”) in experiment [3] turned out to be 0. Moreover, the “pronephric angle neck segment” value in experiment [4] was 1.76 ± 0.0091.
In experiment [1], `CNc1ncnc2c1ncn2[C@@H]1O[C@H](CO)[C@@H](O)[C@H]1O` [N6-methyladenosine] gave a glomerular separation of 0.849 ± 0.21. The molecule further had a glomerular width in experiment [2] of 1.05 ± 0.029. Also, in experiment [3], the “fraction of imaged embryos annotated” value is 1. Moreover, the “pronephric angle neck segment” value in experiment [4] amounted to 1.01 ± 0.065.
For `CC[N+](C)(C)Cc1ccccc1Br` [Bretylium tosylate] the same measures were 0.631 ± 0.23, 0.9664 ± 0.0094, 1 and 0.982 ± 0.028.
Consider `CC[C@H](C)[C@H](N)C1=N[C@H](C(=O)N[C@@H](CC(C)C)C(=O)N[C@H](CCC(=O)O)C(=O)N[C@H](C(=O)N[C@H]2CCCCNC(=O)[C@H](CC(N)=O)NC(=O)[C@@H](CC(=O)O)NC(=O)[C@H](Cc3cnc[nH]3)NC(=O)[C@@H](Cc3ccccc3)NC(=O)[C@H]([C@@H](C)CC)NC(=O)[C@@H](CCCN)NC2=O)[C@@H](C)CC)CS1` [Bacitracin], for which the glomerular separation in experiment [1] amounted to 0.822 ± 0.28. In experiment [2], this molecule displayed a glomerular width of 0.912 ± 0.019. In addition, the “fraction of imaged embryos annotated” value in experiment [3] is 1. In experiment [4], the “pronephric angle neck segment” value is 1.01 ± 0.013.
In turn, `Clc1ccc(Cn2c(CN3CCCC3)nc3ccccc32)cc1` [Clemizole hydrochloride] registered a glomerular separation in experiment [1] of 1.13 ± 0.35. The same molecule came in with a glomerular width in experiment [2] of 1.03 ± 0.036. Also, the “fraction of imaged embryos annotated” value in experiment [3] was 0.545. Besides, the “pronephric angle neck segment” value in experiment [4] is 1.02 ± 0.08.
The like results for `C[C@]12C=CC(=O)C=C1CC[C@H]1[C@@H]3C[C@@H](O)[C@](O)(C(=O)CO)[C@@]3(C)C[C@H](O)[C@@]12F` [Triamcinolone] were, in that order, 1.19 ± 0.58, 1.23 ± 0.034, 0.75 and 1.119 ± 0.0058.
For `Cc1cn[nH]c1` [Fomepizole] the same measures were 0.953 ± 0.37, 1.0458 ± 0.00026, 0.917 and 1.01 ± 0.018.
For `c1ccc2c(c1)CCCC2C1=NCCN1` (stereo unspecified) [Tetrahydrozoline hydrochloride] the same measures were 0.793 ± 0.31, 1.06 ± 0.027, 1 and 0.98 ± 0.042.
On to `Cc1cc(=O)oc2cc(O)ccc12` [Hymecromone], for which the glomerular separation in experiment [1] was determined as 0.837 ± 0.36. In addition, the glomerular width in experiment [2] amounted to 1 ± 0.013. In experiment [3], the “fraction of imaged embryos annotated” value came to 0.909. The “pronephric angle neck segment” value in experiment [4] is 0.98 ± 0.01.
The like results for `CC(c1cc2ccccc2s1)N(O)C(N)=O` (stereo unspecified) [Zileuton] were, in that order, 1.25 ± 0.57, 0.993 ± 0.02, 0.667 and 1.11 ± 0.072.
The like results for `CC(NCCc1ccc(O)cc1)C(O)c1ccc(O)cc1` (stereo unspecified) [Ritodrine hydrochloride] were, in that order, 1.03 ± 0.28, 0.952 ± 0.012, 0.833 and 1.038 ± 0.0019.
Regarding `Cc1c(O)cccc1C(=O)N[C@@H](CSc1ccccc1)[C@H](O)CN1C[C@H]2CCCC[C@H]2C[C@H]1C(=O)NC(C)(C)C` [Nelfinavir mesylate], the glomerular separation in experiment [1] came out at 0.563 ± 0.13. Further, in experiment [2], the glomerular width was found to be 1.05 ± 0.017. Besides, the “fraction of imaged embryos annotated” value in experiment [3] was determined as 1. For the same molecule, the “pronephric angle neck segment” value in experiment [4] is 0.954 ± 0.03.
The like results for `Clc1ccc(C(c2ccccc2Cl)C(Cl)Cl)cc1` (stereo unspecified) [Mitotane] were, in that order, 0.566 ± 0.18, 0.969 ± 0.038, 0.909 and 1.05 ± 0.049.
The molecule `CN(C)CCCO[C@@H]1[C@H]2OC(C)(C)O[C@H]2O[C@@H]1[C@H](O)CO` [Amiprilose hydrochloride] registered a glomerular separation in experiment [1] of 1.12 ± 0.66. In experiment [2], this molecule yielded a glomerular width of 1.08 ± 0.071. In addition, in experiment [3], the “fraction of imaged embryos annotated” value came to 0.667. Further, the “pronephric angle neck segment” value in experiment [4] turned out to be 1 ± 0.02.
In turn, `Oc1ccc(C2CNCCc3c2cc(O)c(O)c3Cl)cc1` (stereo unspecified) [Fenoldopam] gave a glomerular separation in experiment [1] of 0.757 ± 0.32. In experiment [2], this molecule yielded a glomerular width of 1.01 ± 0.038. Further, the “fraction of imaged embryos annotated” value in experiment [3] is 0.917. Also, the “pronephric angle neck segment” value in experiment [4] came out at 0.979 ± 0.053.
In the case of `CC(C)Nc1cccnc1N1CCN(C(=O)c2cc3cc(NS(C)(=O)=O)ccc3[nH]2)CC1` [Delavirdine], in experiment [1], the glomerular separation is 0.975 ± 0.41. In addition, the glomerular width in experiment [2] is 1.16 ± 0.017. The “fraction of imaged embryos annotated” value in experiment [3] is 0.667. In addition, the “pronephric angle neck segment” value in experiment [4] is 0.921 ± 0.045.
For `CCN(CC)C(=O)c1ccc(O)c(OC)c1` [Ethamivan] the same measures were 1.08 ± 0.29, 1.1 ± 0.019, 0.818 and 1.019 ± 0.0025.
The like results for `CNC1(C)C2CCC(C2)C1(C)C` (stereo unspecified) [Mecamylamine hydrochloride] were, in that order, 1.09 ± 0.32, 0.973 ± 0.089, 0.833 and 1.07 ± 0.074.
The like results for `O=C1O[C@H]([C@@H](O)CO)C(O)=C1O` [Ascorbic acid] were, in that order, 1.08 ± 0.33, 1.01 ± 0.09, 0.75 and 1.03 ± 0.025.
`CC(C)c1nc(CN(C)C(=O)N[C@H](C(=O)N[C@@H](Cc2ccccc2)C[C@H](O)[C@H](Cc2ccccc2)NC(=O)OCc2cncs2)C(C)C)cs1` [Ritonavir]: the glomerular separation in experiment [1] was determined as 1.18 ± 0.61. This molecule registered a glomerular width in experiment [2] of 0.961 ± 0.094. The “fraction of imaged embryos annotated” value in experiment [3] stood at 1. Further, in experiment [4], the “pronephric angle neck segment” value was found to be 1.02 ± 0.033.
For `OC(CCN1CCCC1)(c1ccccc1)C1CCCCC1` (stereo unspecified) [Procyclidine hydrochloride] the same measures were 0.639 ± 0.26, 1.1 ± 0.013, 0.833 and 0.954 ± 0.035.
The like results for `Cc1onc(-c2c(F)cccc2Cl)c1C(=O)N[C@@H]1C(=O)N2[C@@H]1SC(C)(C)[C@@H]2C(=O)O` [Flucloxacillin sodium] were, in that order, 1.05 ± 0.33, 0.989 ± 0.024, 0.833 and 0.958 ± 0.025.
For `O=C(CCCCCCC(=O)Nc1ccccc1)NO` [Vorinostat] the same measures were 1.25 ± 0.51, 0.947 ± 0.056, 0.667 and 1 ± 0.053.
Consider `CC(C)C(=O)c1c(C(C)C)nn2ccccc12` [Ibudilast], for which the glomerular separation in experiment [1] came to 0.785 ± 0.21. Moreover, the glomerular width in experiment [2] was found to be 0.92 ± 0.051. Further, the “fraction of imaged embryos annotated” value in experiment [3] is 1. In addition, in experiment [4], the “pronephric angle neck segment” value was determined as 1.01 ± 0.036.
The like results for `CN(C)CCC(c1ccc(Cl)cc1)c1ccccn1` (stereo unspecified) [Chlorpheniramine maleate] were, in that order, 1.56 ± 0.77, 1.04 ± 0.042, 0.667 and 0.969 ± 0.0027.
In the case of `CCCN(CCC)CCc1cccc2c1CC(=O)N2` [Ropinirole hydrochloride], the glomerular separation in experiment [1] was 1.34 ± 0.63. For the same molecule, in experiment [2], the glomerular width was determined as 0.908 ± 0.044. Besides, the “fraction of imaged embryos annotated” value in experiment [3] is 0.75. The “pronephric angle neck segment” value in experiment [4] was determined as 0.991 ± 0.037.
The like results for `CC(=O)N(CC(C)C(=O)O)c1c(I)cc(I)c(N)c1I` (stereo unspecified) [Iocetamic acid] were, in that order, 0.546 ± 0.25, 0.974 ± 0.011, 0.917 and 0.986 ± 0.024.
In turn, `CCN(CC)CCN[C@@H](C(=O)OCCC(C)C)c1ccccc1` [Camylofine chlorhydrate] yielded a glomerular separation in experiment [1] of 0.973 ± 0.34. Also, in experiment [2], the glomerular width was determined as 1.02 ± 0.018. For the same molecule, the “fraction of imaged embryos annotated” value in experiment [3] amounted to 0.75. Also, the “pronephric angle neck segment” value in experiment [4] was 0.977 ± 0.015.
For `CN(C)CCOC(c1ccccc1)c1ccccc1.Cn1c(=O)c2[nH]c(Cl)nc2n(C)c1=O` [Dimenhydrinate] the same measures were 1.31 ± 0.54, 1.05 ± 0.054, 0.917 and 1.029 ± 0.0072.
